Drawing on PubChem BioAssay (NCI), this text covers growth for nine compounds.

Among the test systems are NCI-H23 lung; NCI-H226 lung; NCI-H322M lung; HOP-62 NSCLC; NCI-H460 lung; HOP-92 NSCLC; NCI-H522 lung; A549/ATCC NSCLC; 786-0 renal; COLO 205 colon; DU-145 prostate; K-562 leukemia; MALME-3M melanoma; MDA-MB-231 breast; SF-268 CNS; SF-295 CNS; SF-539 CNS; M14 melanoma.
What all share (assay): NCI-60 one-dose screen, 48 h (100 = growth as untreated, 0 = no growth, -100 = all killed)
Conditions in all cases: 10 µM unless noted

This is part of a sample that, as a whole, favours compounds with a hit. Of some 83,000 tested, about 20% had one in any assay.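 For each line, cells grew in 96-well plates with the test compound present at a single concentration for 48 hours.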 Values without a mark were called inactive. Activity calls are given as the source filed them. How the source made its calls: active means growth percent below 10; inactive means the rest.

Turning to `CCN(CCN(C)C)C(=O)CNCc1cc(C(N)=O)ccn1`, the growth was 101% with NCI-H23 lung; 89.1% with NCI-H226 lung; 106% in the assay on NCI-H322M lung; 87% in the assay with HOP-62 NSCLC; 108% with NCI-H460 lung; 87.2% in the assay on HOP-92 NSCLC. The growth with NCI-H522 lung is 78.1%; in the assay with A549/ATCC NSCLC, 72.4%; in the assay on 786-0 renal, 103%; in the assay on COLO 205 colon, 108%; with DU-145 prostate, 112%; with K-562 leukemia, 95.2%. The growth in the assay on MALME-3M melanoma is 114%; in the assay on MDA-MB-231 breast, 97.6%; with SF-268 CNS, 108%; in the assay with SF-295 CNS, 104%; in the assay with SF-539 CNS it was 105%; with M14 melanoma it was 103%.
As for `C=CC[n+]1c(/C=C/C=C2\N(C)c3ccccc3C2(C)C)sc2ccc(OC)cc21`, the growth with NCI-H23 lung is 11.6%; with NCI-H226 lung, 10.8%; in the assay with NCI-H322M lung, 26.2%; in the assay with HOP-62 NSCLC, 14.4%; in the assay with NCI-H460 lung it was 7.84% (active); in the assay on HOP-92 NSCLC it was -4.42% (active). The growth in the assay with NCI-H522 lung was 3.52% (active); in the assay with A549/ATCC NSCLC it was 16.6%; in the assay on 786-0 renal, 26.8%; in the assay on COLO 205 colon, -37.4% (active); with DU-145 prostate it was 25.6%; in the assay with K-562 leukemia it was 10.3%. The growth in the assay on MALME-3M melanoma was 5.31% (active); in the assay on MDA-MB-231 breast, 26.1%; in the assay on SF-268 CNS, 32.7%; with SF-295 CNS, -17.7% (active); in the assay on SF-539 CNS, 25.7%; in the assay with M14 melanoma, 23%.
Regarding `Cc1ccccc1Nc1nc2nonc2nc1Nc1cccc(C)c1C`, the growth in the assay on NCI-H23 lung was 17.9%; in the assay on NCI-H226 lung it was 48.6%; in the assay on NCI-H322M lung, 80.7%; with HOP-62 NSCLC it was 72.1%; in the assay with NCI-H460 lung, 41.1%; with HOP-92 NSCLC it was 22.5%. For the same compound, the growth is 3.35% (active) with NCI-H522 lung; 27.4% in the assay on A549/ATCC NSCLC; 65.9% in the assay with 786-0 renal; 59.2% in the assay on COLO 205 colon; 71.9% in the assay on DU-145 prostate; 39.5% with K-562 leukemia. Also, the growth in the assay on MALME-3M melanoma is 78.6%; with MDA-MB-231 breast, 72.7%; in the assay with SF-268 CNS, 72.8%; in the assay with SF-295 CNS, 41.5%; in the assay on SF-539 CNS, 88.1%; in the assay with M14 melanoma it was 58.4%.
On to `CC(C)(C)C(=O)OCOP(=O)(OCOC(=O)C(C)(C)C)C1CCCN(OC(=O)c2ccccc2)C1=O` (configuration not stated), for which the growth was 16.8% with NCI-H23 lung; 34.9% in the assay with NCI-H226 lung; 21.2% with NCI-H322M lung; 22.8% with HOP-62 NSCLC; 15.6% with NCI-H460 lung; 29.3% with HOP-92 NSCLC. The growth is 12.9% in the assay with NCI-H522 lung; 24.6% in the assay on A549/ATCC NSCLC; 17.8% in the assay with 786-0 renal; 14.3% with COLO 205 colon; 36.9% with DU-145 prostate; 9.43% (active) with K-562 leukemia. The growth in the assay on MALME-3M melanoma is 29.4%; in the assay with MDA-MB-231 breast, 12.7%; in the assay on SF-268 CNS it was 36%; in the assay with SF-295 CNS, 57.3%; with SF-539 CNS it was 53%; in the assay on M14 melanoma it was 47.2%.
Regarding `CC(C)C1CCC(C)C(C2(C#N)C(N)=NC(N)=C2C#N)C1=O` (configuration not stated), the growth in the assay with NCI-H23 lung is 92.3%; in the assay on NCI-H226 lung it was 100%; in the assay with NCI-H322M lung, 98.8%; with HOP-62 NSCLC it was 104%; with NCI-H460 lung it was 105%; with HOP-92 NSCLC it was 88.9%. In addition, the growth in the assay with NCI-H522 lung is 89.4%; in the assay on A549/ATCC NSCLC, 105%; in the assay with 786-0 renal, 106%; in the assay on COLO 205 colon it was 100%; in the assay with DU-145 prostate it was 102%; in the assay with K-562 leukemia, 98.7%. Further, the growth with MALME-3M melanoma is 92.3%; with MDA-MB-231 breast, 95.8%; with SF-268 CNS it was 97.3%; in the assay on SF-295 CNS, 103%; with SF-539 CNS, 97.7%; in the assay with M14 melanoma, 96.1%.
With `COc1cc2c(cc1OCCCCCN1CCN(c3ncnc4ccccc34)CC1)N=CC1CCCN1C2=O` (configuration not stated), the growth is 3.3% (active) in the assay with NCI-H23 lung; -58.2% (active) in the assay with NCI-H226 lung; -0.115% (active) in the assay on NCI-H322M lung; -22.4% (active) with HOP-62 NSCLC; 5.35% (active) in the assay on NCI-H460 lung; -63.8% (active) in the assay with HOP-92 NSCLC. The growth with NCI-H522 lung was -55.4% (active); in the assay with A549/ATCC NSCLC, 1.13% (active); in the assay on 786-0 renal, -9.08% (active); in the assay with COLO 205 colon it was -46.1% (active); in the assay with DU-145 prostate it was -20.8% (active); with K-562 leukemia, 5.44% (active). Further, the growth is -59% (active) in the assay with MALME-3M melanoma; -26.6% (active) in the assay with MDA-MB-231 breast; -0.231% (active) in the assay with SF-268 CNS; -39.7% (active) with SF-295 CNS; -77.3% (active) in the assay on SF-539 CNS; -66.9% (active) with M14 melanoma.
With `C=C1C[C@H](O)[C@H](Br)C(C)(C)[C@@]12CCC(C)=C(Cl)C2`, the growth with NCI-H23 lung is 12.9%; in the assay on NCI-H226 lung it was 14.8%; in the assay with NCI-H322M lung, 40.3%; in the assay on HOP-62 NSCLC, 35.6%; in the assay with NCI-H460 lung, 13%; in the assay on HOP-92 NSCLC it was 23.6%. Besides, the growth in the assay with NCI-H522 lung was 15.7%; in the assay with A549/ATCC NSCLC, 6.49% (active); with 786-0 renal, 16.7%; in the assay with COLO 205 colon it was -79.1% (active); with DU-145 prostate, 22.7%; in the assay on K-562 leukemia, 12.3%. Moreover, the growth in the assay with MALME-3M melanoma was 38.5%; in the assay with MDA-MB-231 breast, 22.4%; in the assay on SF-268 CNS, 30.9%; with SF-295 CNS it was -3.01% (active); with SF-539 CNS, 34%; in the assay with M14 melanoma, -19.7% (active).
For the compound `N#Cc1c(NC(=O)c2cccs2)[n+]([O-])c2ccc(F)cc2[n+]1[O-]`, the growth was 98.5% with NCI-H23 lung; 88.6% in the assay with NCI-H226 lung; 99.1% in the assay on NCI-H322M lung; 68.1% in the assay on HOP-62 NSCLC; 99.1% in the assay on NCI-H460 lung; 73.3% with HOP-92 NSCLC. The growth is 87% in the assay with NCI-H522 lung; 106% with A549/ATCC NSCLC; 103% in the assay on 786-0 renal; 86.1% in the assay with COLO 205 colon; 103% in the assay on DU-145 prostate; 91.3% in the assay with K-562 leukemia. For the same compound, the growth is 92.4% in the assay with MALME-3M melanoma; 87.2% in the assay with MDA-MB-231 breast; 101% in the assay on SF-268 CNS; 100% in the assay on SF-295 CNS; 98.1% in the assay on SF-539 CNS; 101% in the assay with M14 melanoma.
As to `CC1(/C=N/NC(N)=S)NC(=O)NC1=O` (configuration not stated), the growth in the assay on NCI-H23 lung was 98%; with NCI-H226 lung it was 95.1%; with NCI-H322M lung, 107%; with HOP-62 NSCLC, 78.5%; with NCI-H460 lung, 105%; in the assay with HOP-92 NSCLC, 92.5%. Moreover, the growth is 71.2% in the assay with NCI-H522 lung; 72.4% in the assay with A549/ATCC NSCLC; 105% in the assay on 786-0 renal; 98.7% in the assay on COLO 205 colon; 107% in the assay with DU-145 prostate; 89.4% in the assay on K-562 leukemia. In addition, the growth in the assay on MALME-3M melanoma was 107%; in the assay on MDA-MB-231 breast, 99.2%; with SF-268 CNS it was 102%; in the assay with SF-295 CNS, 108%; in the assay with SF-539 CNS, 110%; in the assay on M14 melanoma, 103%.
